From PubChem BioAssay (EPA / NIEHS) come the findings set out here.

The nature of assay [1]: BSK_CASM3C_SRB: Viability Assessment in the BioMAP Diversity Plus: CASM3C Assay (AID 2283050).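 Further: total protein by SRB staining as cytotoxicity measure in parallel cultures; cells exposed to compound for 24 h.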 As to conditions: primary human coronary artery smooth muscle cells.
Read-out in assay [2]: Thrombomodulin, THBD (gene 7056)
Kind of assay: BSK_CASM3C_Thrombomodulin: BioMAP Diversity Plus: CASM3C Assay for Thrombomodulin Biomarker Activity (AID 2283051).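 Further: thrombomodulin protein level measured by ELISA 24 h after dosing.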 As to conditions: primary human coronary artery smooth muscle cells; actives raise or lower the signal.

Read-out in assay [3]: Tissue Factor, F3 (gene 2152)
Description: BSK_CASM3C_TissueFactor: BioMAP Diversity Plus: CASM3C Assay for Tissue Factor Biomarker Activity (AID 2283052).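 Further: cell surface tissue factor protein level read by ELISA.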 As to conditions: primary human coronary artery smooth muscle cells; actives raise or lower the signal.

Read-out in assay [4]: Interferon-gamma inducible Protein 10 (IP10), CXCL10 (gene 3627)
Kind of assay: BSK_hDFCGF_IP10: BioMAP Diversity Plus: hDFCGF Assay for Interferon-gamma inducible Protein 10 (IP10) Biomarker Activity (AID 2283053). Conditions: primary human foreskin fibroblasts; actives raise or lower the signal. An outline of the steps:
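Primary foreskin fibroblasts, human; 24 h compound exposure; IP-10 by ELISA; bidirectional fit vs DMSO.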

Read-out in assay [5]: Urokinase-type plasminogen activator receptor (uPAR), PLAUR (gene 5329)
Description: BSK_CASM3C_uPAR: BioMAP Diversity Plus: CASM3C Assay for Urokinase-type plasminogen activator receptor (uPAR) Biomarker Activity (AID 2283054).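 Further: cell-surface uPAR protein level quantified by ELISA.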 Conditions: primary human coronary artery smooth muscle cells; actives raise or lower the signal.

Read-out in assay [6]: Vascular cell adhesion molecule 1 (VCAM1), VCAM1 (gene 7412)
Description: BSK_CASM3C_VCAM1: BioMAP Diversity Plus: CASM3C Assay for Vascular cell adhesion molecule 1 (VCAM1) Biomarker Activity (AID 2283055).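 Further: VCAM-1 protein level quantified by ELISA on the cells.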 Conditions: primary human coronary artery smooth muscle cells; actives raise or lower the signal.

Read-out in assay [7]: Collagen III, COL3A1 (gene 1281)
Kind of assay: BSK_hDFCGF_CollagenIII: BioMAP Diversity Plus: hDFCGF Assay for Collagen III Biomarker Activity (AID 2283056). Conditions: primary human foreskin fibroblasts; actives raise or lower the signal. The gist of the method: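 Human foreskin primary fibroblasts were exposed to test chemicals for 24 h, after which collagen III was quantified by ELISA. Activity was fitted bidirectionally against DMSO as negative control and baseline.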

Read-out in assay [8]: Epidermal growth factor receptor (EGFR), EGFR (gene 1956)
Description: BSK_hDFCGF_EGFR: BioMAP Diversity Plus: hDFCGF Assay for Epidermal growth factor receptor (EGFR) Biomarker Activity (AID 2283057). Conditions: primary human foreskin fibroblasts; actives raise or lower the signal. The gist of the method: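 hDFCGF system, primary human foreskin fibroblasts; compound 24 h; EGFR measured by ELISA; DMSO = negative control/baseline; bidirectional fitting.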

Read-out in assay [9]: Interleukin-8 (IL8), CXCL8 (gene 3576)
Description: BSK_hDFCGF_IL8: BioMAP Diversity Plus: hDFCGF Assay for Interleukin-8 (IL8) Biomarker Activity (AID 2283058). Conditions: primary human foreskin fibroblasts; actives raise or lower the signal. The gist of the method: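 hDFCGF human dermal fibroblasts; 24 h chemical exposure; IL-8 by ELISA; bidirectional curve fit vs DMSO baseline; gain or loss of signal scored.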

A short description of assay [10]: BSK_hDFCGF_Proliferation: Cell Proliferation Assessment in the BioMAP Diversity Plus: hDFCGF Assay (AID 2283059).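 Further: curves fitted for both rise and fall of signal versus DMSO baseline.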 As to conditions: primary human foreskin fibroblasts. The gist of the method: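 Primary human foreskin fibroblasts, sub-confluent; […]; 10% TCA fix, 0.1% SRB stain, A560 total protein. Gain/loss fitted bidirectionally vs DMSO control.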

Where “and” joins values, the source holds several entries; their conditions need not be identical. Equal values may be shown once. More than one record can exist for a structure, and the calls need not agree. Calls of active or inactive are those of the source. How the source made its calls: active means hit-call score of the fitted dose curve at least 0.9, where 1 is the maximum; inactive means score below 0.9.

Turning to `CCN(CC)c1ccc(N=Nc2ccccc2)cc1`, the concentration at half-maximal activity (AC50) in assay [1] is 20 µM (active); in assay [2], 11.3 µM (active); in assay [6], 3.04 µM (active); in assay [7], 3.65 µM (active). The result in assay [3], in assay [4], in [5], in assay [8] and in assay [9] was inactive.

On to `C[Si](Cl)(Cl)CCC(F)(F)C(F)(F)C(F)(F)C(F)(F)C(F)(F)C(F)(F)F`, for which the outcome in assay [1], in assay [2], in [3], in assay [4], in [5] and in assay [6] was inactive. For the same compound, the result in assay [7], in [8] and in assay [9] was inactive. For the same compound, the half-maximal activity concentration (AC50) in [4] is 2.48 µM (active); in assay [7], 0.332 µM (active); in assay [10], 115 nM (active) and 2.85 µM (active).

As for `O=C(O)C(F)(F)C(F)(F)C(F)(F)C(F)(F)C(F)(F)C(F)(F)C(F)F`, the result in assay [1], in [2], in assay [3], in assay [4], in assay [5] and in assay [6] was inactive. The result in assay [7], in [8] and in assay [9] was inactive. The AC50 is 8.52 µM (active) in assay [4]; 30 µM (active) in [7]; 30 µM (active) and 1.81 µM (active) in assay [8].

Take `FC(F)(F)C(F)(F)C(F)(F)C(F)(F)C(F)(F)C(F)(F)C(F)(F)CCI`: the result in assay [1], in assay [2], in assay [3], in assay [4], in [5] and in assay [6] was inactive. Further, the result in [7], in assay [8] and in assay [9] was inactive. Also, the AC50 is 2.45 µM (active) in assay [4] and 2.26 µM (active) in assay [7].

With `CNS(=O)(=O)C(F)(F)C(F)(F)C(F)(F)C(F)(F)C(F)(F)C(F)(F)C(F)(F)C(F)(F)F`, the outcome in assay [1], in assay [2], in assay [3], in assay [4], in [5] and in assay [7] was inactive. For the same compound, the outcome in assay [8] and in assay [9] was inactive. The AC50 in assay [4] is 1.99 µM (active); in assay [6], 8.2 µM (active) and 1.69 µM (active).

`O=C1c2c(O)ccc(Nc3ccc(CCO)cc3)c2C(=O)c2c([N+](=O)[O-])ccc(O)c21`: the half-maximal activity concentration (AC50) is 4.72 µM (active) in assay [1], 20 µM (active) in assay [2], 20 µM (active) in assay [4] and 20 µM (active) in assay [7]. Further, the outcome in [3], in assay [5], in assay [6], in assay [8] and in assay [9] was inactive.

On to `CCN(CC)c1ccc(C=O)cc1`, for which the result in assay [1], in assay [2], in assay [4], in [5], in assay [6] and in assay [7] was inactive. Also, the result in assay [8] and in assay [9] was inactive. Moreover, the AC50 in assay [3] was 5.46 µM (active).

Take `C=CC(=O)OCC(F)(F)C(F)(F)C(F)(F)C(F)(F)C(F)(F)C(F)(F)C(F)(F)C(F)F`: the result in assay [1], in assay [2], in assay [3], in assay [4], in assay [5] and in [6] was inactive. Further, the result in assay [7], in assay [8] and in [9] was inactive. The half-maximal activity concentration (AC50) in assay [4] is 28.8 µM (active); in assay [6], 11 µM (active).

On to `C=CC(=O)OCCC(F)(F)C(F)(F)C(F)(F)C(F)(F)F`, for which the outcome in assay [1], in assay [2], in assay [3], in assay [5], in assay [7] and in assay [8] was inactive. The outcome in assay [9] was inactive. Moreover, the AC50 in [4] is 30 µM (active) and 21.3 µM (active); in assay [6], 30 µM (active); in [7], 21.9 µM (active).

Take `Nc1cc([N+](=O)[O-])cc(Cl)c1O`: the result in assay [1], in assay [2], in assay [3], in assay [4], in assay [5] and in assay [6] was inactive. In addition, the result in assay [7], in [8] and in assay [9] was inactive.

With `O=C(O)C(F)(F)C(F)(F)C(F)(F)C(=O)O`, the result in assay [1], in assay [2], in assay [3], in assay [4], in assay [5] and in assay [6] was inactive. In addition, the outcome in assay [7], in assay [8] and in assay [9] was inactive.

Take `O=C(O)C(F)(F)C(F)(F)C(F)(F)OC(F)(F)F`: the result in assay [1], in [2], in [3], in [4], in assay [5] and in assay [6] was inactive. The outcome in assay [7], in assay [8] and in assay [9] was inactive.

On to `Cc1ccc(O)c(-n2nc3ccccc3n2)c1`, for which the outcome in assay [1], in [2], in assay [3], in assay [4], in assay [5] and in assay [6] was inactive. The result in assay [7], in [8] and in assay [9] was inactive.

Take `C=CC(=O)OCC(F)(F)C(F)(F)C(F)(F)COC(=O)C=C`: the AC50 in assay [1] is 44.9 µM (active) and 28.3 µM (active); in [2], 7.48 µM (active) and 7.64 µM (active); in [3] it was 7.91 µM (active); in assay [4], 1.26 µM (active) and 1.32 µM (active); in assay [5], 48.3 µM (active) and 47.6 µM (active); in assay [6], 30 µM (active) and 25.8 µM (active). For the same compound, the concentration at half-maximal activity (AC50) was 5.04 µM (active) and 1.49 µM (active) in [7]; 3.92 µM (active) and 4.38 µM (active) in [9]. Moreover, the outcome in assay [3] and in [8] was inactive.

For the compound `O=S(=O)(O)CCC(F)(F)C(F)(F)C(F)(F)C(F)(F)F`, the outcome in assay [1], in [2], in assay [3], in [4], in assay [5] and in assay [6] was inactive. For the same compound, the result in assay [7], in assay [8] and in assay [9] was inactive. Besides, in [7], the AC50 was 2.04 µM (active).

For the compound `OCCCCC(F)(F)C(F)(F)C(F)(F)C(F)(F)F`, the outcome in [1], in assay [2], in [3], in assay [4], in [5] and in [6] was inactive. The outcome in assay [7], in assay [8] and in assay [9] was inactive.

As for `CCN=C1C=CC(=C(c2ccc(N(CC)CC)cc2)c2ccc(N(CC)CC)cc2)c2ccccc21`, the AC50 in [1] was 5.3 µM (active) and 5.29 µM (active); in [2], 1.03 µM (active) and 1.42 µM (active); in assay [3], 149 nM (active) and 1.21 µM (active); in assay [4], 1.52 µM (active) and 1.32 µM (active); in assay [5], 3.87 µM (active) and 3.2 µM (active); in assay [6] it was 5.39 µM (active) and 2.81 µM (active). Further, the AC50 in assay [7] is 1.15 µM (active) and 1.3 µM (active); in [9] it was 2.89 µM (active) and 2.29 µM (active). In assay [8], the result was inactive.
